Screening results (PubChem)
OTUD3 inh = inhibitors of human OTUD3 deubiquitinase. Q5T2D3. purified OTUD3, Ub-rhodamine fluorescence, 2 h. AID 1645858. actives 0.7% (n = 47,000). inhibition, % at 25 µM
UCHL1 inh = human UCHL1 deubiquitinase inhibition. purified UCHL1, Ub-rhodamine cleavage fluorescence. P09936. inhibition, % at 20 µM. actives 0.2% (n = 47,000)
USP7 inh = human USP7 deubiquitinase inhibition; Q93009; purified USP7, Ub-rhodamine cleavage fluorescence; inhibition, % at 20 µM; actives 0.3% (n = 47,000)
A number is an active result; n = inactive; x = no result given. Hits are enriched below; roughly 1.1% of the tested compounds scored in any of these assays. No stated cut-off is given here; in the data, active means inhibition above about 30%; inactive means the rest.

SMILES | OTUD3 inh | UCHL1 inh | USP7 inh
Cc1cncc(C2CCCN(C(=O)CCc3c(C)n[nH]c3C)C2)n1 (configuration not stated) | n | n | n
CC(=O)c1ccc(NC(=O)CSc2nc(-c3ccccc3)nc3c2COC(C)(C)C3)cc1 | 30.5 | n | n
Cc1cnc(-c2nnc(C3CCCCN3C(=O)/C=C/c3ccccc3)o2)cn1 (configuration not stated) | n | n | n
C[C@H](NC(=O)C1COc2ccccc2O1)C(=O)Nc1nc2ccccc2[nH]1 (some centres not stated) | n | n | n
COc1cc(C(=O)OCc2csc(-c3ccccc3)n2)cc(Cl)c1OC | n | n | n
Cc1cc(N2CCN(c3ncccn3)CC2)nc2ccc(NC(=O)Cn3nc([N+](=O)[O-])c(Br)c3C)cc12 | 44.1 | n | n
CC(C)(NC(=O)Cc1ccccc1)c1nc2c(c(C(N)=O)n1)OCO2 | n | n | x
COc1ccccc1NC(=O)C1CCCN(C(=O)c2ccc(Cl)cc2)C1 (configuration not stated) | n | n | n
COC(=O)c1cc2c(ccn2-c2ccc(F)cc2)n1CC(=O)NC1CCCCC1 | n | n | n
CC(NC(=O)c1ccc(-c2nnc(-c3ccccc3)o2)cc1)c1ccc(S(C)(=O)=O)cc1 (configuration not stated) | 35.7 | n | n
Cc1ccc(Nc2nc(O)c(CC(=O)Nc3ccccc3C)s2)cc1C | n | n | n
COc1cccc(NC(=O)C2Cn3ccnc3C3(CCN(C(C)=O)CC3)O2)c1 (configuration not stated) | 32.3 | n | n
COc1ccccc1-c1nc(-c2cn(-c3cccc(Cl)c3)nn2)no1 | n | n | 51.4
COc1cc(C)c2c(=O)c3c(oc2c1)C(=O)c1c(O)c(OC)cc(O)c1C3=O | 33.0 | n | n
COc1cccc(C2c3[nH]c4ccccc4c3C[C@@H]3C(=O)N(CCCN4CCOCC4)CC(=O)N23)c1 (some centres not stated) | n | n | n
C[C@H](Cc1cc2c(cc1O)OCO2)[C@@H](C)Cc1cc2c(cc1O)OCO2 | 92.7 | n | n
Cc1ccc(C(=O)Nc2c(C(=O)N3CCN(c4cccc(C)c4)CC3)[nH]c3ccccc23)cc1 | n | n | n
CC1NC(=O)C(CC(N)=O)NC(=O)C(C(C)O)NC(=O)C(C(C)C)NC(=O)C(C(C)C)NC(=O)C(NC(=O)CC(O)CCCCCCCCCCCCN=C(N)N)C(C)OC1=O (configuration not stated) | 83.3 | n | n
CS(=O)(=O)N1CCN(c2ccccc2NC(=O)COc2ccc(Br)cc2)CC1 | n | n | 63.4
Cc1ncc2c(n1)CCN(C(=O)Nc1ccc(C)c(C)c1)C2 | n | n | n
O=C(Nc1ccc2c(c1)OCCO2)Nc1ccccc1OCc1cc(=O)n2ccccc2n1 | n | n | n
CCCCCCCC(=O)c1c(O)cc(O)cc1CC(=O)O | n | n | n
COc1ccccc1CC(=O)N(C)C(c1ccccc1)c1ccccc1 | 35.1 | n | n
COC(=O)CSc1nc2ccccc2c(=N)n1-c1ccc(Cl)cc1 | n | n | n
Cc1cccc(CCNC(=O)c2ccc(CNS(=O)(=O)c3ccc(F)cc3)cc2)c1 | n | n | n
SMILES | OTUD3 inh | UCHL1 inh | USP7 inh
CS(=O)(=O)N1CCN(c2ccc(NC(=O)COc3ccccc3)cc2)CC1 | n | n | n
O=C(CCCCCn1c(=O)[nH]c2ccccc2c1=O)Nc1ccccc1Br | n | n | n
Cn1cc2c(n1)c(=O)n(Cc1ccc(F)cc1)c(=O)n2CC(=O)NCc1ccccc1 | n | n | n
COc1ccc(NCc2cc(=O)n3[nH]c(NCc4ccc(C(C)C)cc4)nc3n2)cc1 | n | n | n
COc1cc(O)c2c(c1C)C(C)(C(C)=O)OC2=O (configuration not stated) | n | n | n
O=C(NCC1CC1)c1cc(-c2ccn(C3CCCC3)n2)n2ccccc12 | n | n | n
Cc1cccn2c(/C=C(\C#N)c3ccc(Cl)c(Cl)c3)c(-c3ccc(Cl)cc3)nc12 | n | n | n
O=C1C[C@@H](O)[C@H](O)[C@@]23O[C@@]12C1(Oc2cccc4cccc(c24)O1)[C@@H]1O[C@@H]1[C@@H]3O | 33.1 | n | n
O=C1C(O)=C(c2ccc(O)cc2)C(=O)C(O)=C1c1ccccc1 | 32.6 | n | n
O=C(Nc1cccc(Cl)c1)N1CCN(c2cc(C(F)(F)F)ccn2)CC1 | n | n | n
COc1cccc(Cn2cc(S(=O)(=O)N3CCCCCC3)ccc2=O)c1 | n | n | n
C=C1C=C(CCC(=O)O)C(=O)OC1/C=C/C=C/C (configuration not stated) | 96.5 | 81.1 | 78.4
COc1ccc(NC(=O)c2cnc(NCc3ccccc3)nc2C)cc1 | n | n | n
O=C(Nc1ccccc1)c1cn2c3c(cccc3c1=O)CC2 | n | n | n
